# PubChem BioAssay (NCATS)
# Records with an inconclusive call do not appear. Entries that show only a call come without a potency. Unmarked numbers belong to inactive results. Active and inactive are the calls of the source. Unless noted, calls follow the shape of the dose curve; as a rule, active = well fitted curve in the direction sought with a large enough effect; inconclusive = small, poorly fitted or top-dose-only effect, or another doubt; inactive = no such curve, though single readings can be large; an effect the other way counts as inactive or inconclusive.
# Key:
# [1] = biological target: Voltage-gated inwardly rectifying potassium channel KCNH2 (Homo sapiens) (UniProt Q12809); assay: qHTS Assay for Small Molecule Inhibitors of the Human hERG Channel Activity (AID 588834); details: U2OS BacMam hERG, FluxOR thallium flux fluorescence; series mostly up to 46.1 µM;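 also: lower thallium flux fluorescence means stronger hERG block; nearly all actives have a fitted effect of over 50% in size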; also: potency is read from the fitted curve at half-maximal effect
# Chain of Voltage-gated inwardly rectifying potassium channel KCNH2 (Homo sapiens) (Q12809 whole entry, looked up): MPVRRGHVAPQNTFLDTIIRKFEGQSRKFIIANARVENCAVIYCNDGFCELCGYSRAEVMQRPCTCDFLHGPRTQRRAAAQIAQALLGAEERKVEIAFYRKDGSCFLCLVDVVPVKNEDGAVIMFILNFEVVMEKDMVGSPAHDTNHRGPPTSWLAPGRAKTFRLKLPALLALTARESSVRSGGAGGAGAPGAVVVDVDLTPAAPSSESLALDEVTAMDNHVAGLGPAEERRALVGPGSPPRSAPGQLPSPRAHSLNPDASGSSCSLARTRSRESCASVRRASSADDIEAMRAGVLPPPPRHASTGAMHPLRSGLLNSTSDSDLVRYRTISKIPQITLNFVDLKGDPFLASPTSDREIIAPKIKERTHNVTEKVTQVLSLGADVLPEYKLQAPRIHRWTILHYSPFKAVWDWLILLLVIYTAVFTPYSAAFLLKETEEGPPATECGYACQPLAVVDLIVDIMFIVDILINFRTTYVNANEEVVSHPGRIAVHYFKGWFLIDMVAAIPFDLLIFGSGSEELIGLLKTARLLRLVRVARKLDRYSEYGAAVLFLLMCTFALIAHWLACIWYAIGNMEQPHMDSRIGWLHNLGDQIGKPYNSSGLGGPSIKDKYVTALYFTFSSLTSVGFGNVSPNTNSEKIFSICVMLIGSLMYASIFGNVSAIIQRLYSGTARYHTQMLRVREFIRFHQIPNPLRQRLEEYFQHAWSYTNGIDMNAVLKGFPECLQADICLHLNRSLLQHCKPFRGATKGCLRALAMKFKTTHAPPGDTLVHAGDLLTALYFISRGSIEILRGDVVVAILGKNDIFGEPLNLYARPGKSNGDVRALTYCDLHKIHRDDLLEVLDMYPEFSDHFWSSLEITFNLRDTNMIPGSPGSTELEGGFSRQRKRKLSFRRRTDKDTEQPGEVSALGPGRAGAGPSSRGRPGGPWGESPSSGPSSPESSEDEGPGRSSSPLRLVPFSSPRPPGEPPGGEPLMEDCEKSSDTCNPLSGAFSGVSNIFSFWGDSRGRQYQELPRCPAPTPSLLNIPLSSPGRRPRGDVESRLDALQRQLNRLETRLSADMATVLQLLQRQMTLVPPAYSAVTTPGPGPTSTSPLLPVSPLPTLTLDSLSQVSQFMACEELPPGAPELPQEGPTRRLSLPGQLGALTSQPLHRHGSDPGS
# How it was run: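 In hERG-transduced U2OS cells, dye-loaded for 1 hr at room temperature in dark, test compounds incubated 10 min at 37 °C before thallium stimulation. AC50 values derived by Hill modelling of concentration-response.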
# [2] = biological target: Luciferin 4-monooxygenase (Photinus pyralis) (UniProt P08659); assay: Biochemical firefly luciferase enzyme assay for NPC (AID 624030); also: nearly all actives have a fitted effect of over 70% in size; also: potency is read from the fitted curve at half-maximal effect; details: purified P. pyralis luciferase, luminescence, 5 min; series mostly up to 58.6 µM
# Chain of Luciferin 4-monooxygenase (Photinus pyralis) (P08659 whole entry, looked up): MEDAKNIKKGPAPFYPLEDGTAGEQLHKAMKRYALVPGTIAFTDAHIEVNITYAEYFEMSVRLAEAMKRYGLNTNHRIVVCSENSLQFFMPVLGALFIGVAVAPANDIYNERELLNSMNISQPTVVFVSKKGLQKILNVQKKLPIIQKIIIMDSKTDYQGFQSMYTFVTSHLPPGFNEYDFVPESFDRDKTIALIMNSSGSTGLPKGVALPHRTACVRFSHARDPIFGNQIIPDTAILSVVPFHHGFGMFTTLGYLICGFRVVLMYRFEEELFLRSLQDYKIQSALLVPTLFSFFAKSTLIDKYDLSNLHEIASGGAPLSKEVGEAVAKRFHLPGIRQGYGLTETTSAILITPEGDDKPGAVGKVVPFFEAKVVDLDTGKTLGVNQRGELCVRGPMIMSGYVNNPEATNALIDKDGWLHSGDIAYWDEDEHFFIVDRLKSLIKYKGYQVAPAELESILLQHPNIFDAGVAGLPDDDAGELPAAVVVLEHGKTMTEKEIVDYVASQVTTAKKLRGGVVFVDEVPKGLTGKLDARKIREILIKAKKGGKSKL
# How it was run: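 Counter-screen for direct inhibition of the luciferase enzyme by approved-drug library compounds, run at 10 nM enzyme in 50 mM Tris acetate (final). Luminescence was read within 5 min of enzyme-buffer addition and normalized to PTC124 versus DMSO (0%).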
# [3] = S16 Schwann cell viability assay (CellTiter-Glo assay) (AID 624031); details: S16 rat Schwann cells viability, 24 h; series mostly up to 57.5 µM;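 also: native untransfected S16 rat Schwann cells; nearly all actives have a fitted effect of over 70% in size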
# How it was run: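 Counter-screen for cytotoxicity: parental S16 rat Schwann cells lacking the PMP22 reporters, treated 24 h with compound, viability from cellular ATP by CellTiter-Glo luminescence, normalized to DMSO (0%) and no-cell wells.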
# [4] = S16 Schwann cell PMP22 intronic element firefly luciferase assay (AID 624032); details: S16 rat Schwann cells, PMP22 element FLuc, 24 h; series mostly up to 57.5 µM; also: nearly all actives have a fitted effect of over 30% in size; also: potency is read from the fitted curve at half-maximal effect
# How it was run: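 Rat S16 Schwann cells stably carrying a PMP22 intronic element-driven Fluc reporter were seeded overnight, then exposed to compounds for 24 h at 37 °C. Luminescence was normalized to PTC124 (positive control) and DMSO (0% activity).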
# [5] = S16 Schwann cell PMP22 intronic element beta-lactamase assay (AID 624044; calls by dose curve; also: nearly all actives have a fitted effect of over 15% in size); details: S16 rat Schwann cells, PMP22 element beta-lactamase FRET, 24 h; ratio activity, negative = inhibition: at 38.3 µM (top of the series) unless noted
# How it was run: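 Beta-lactamase reporter under a PMP22 intronic regulatory element in stable S16 rat Schwann cells; 24 h compound exposure. 460 nm blue signal normalized between DMSO (0%) and potassium clavulanate, with 535 nm FRET tracking viability; curves classed by r2 and response.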
SMILES,Potency [1],Potency [2],Potency [3],Potency [4],"ratio activity, negative = inhibition [5]"
O=C(NNCNNC(=O)c1ccncc1)c1ccncc1,inactive,inactive,inactive,inactive,-2.76%
CN1CCC(OC(=O)C(Oc2ccc(Cl)cc2)Oc2ccc(Cl)cc2)CC1,1 µM (active),inactive,inactive,inactive,2.81%
CC1=C(/C=C/C(C)=C/C=C/C(C)=C/C(=O)Oc2c(C)c(C)c3c(c2C)CC[C@@](C)(CCC[C@H](C)CCC[C@H](C)CCCC(C)C)O3)C(C)(C)CCC1,inactive,inactive,inactive,5.73 µM (active),-26.4%
Cc1c(C)c2c(c(C)c1OC(=O)CCC(=O)O)CC[C@@](C)(CCC[C@H](C)CCC[C@H](C)CCCC(C)C)O2,inactive,inactive,inactive,inactive,-15.1%
O=C(O)[C@H]1C(=CCO)O[C@H]2CC(=O)N12,inactive,inactive,inactive,inactive,-34.7%
Oc1cc(O)cc(O)c1,inactive,inactive,inactive,inactive,10.4%
CCC(C)[C@@H](N)C(=O)O (stereo partly specified),inactive,inactive,inactive,inactive,8.55%
C/C(=C\C(=O)OCCCCCCCCC(=O)O)C[C@@H]1OC[C@H](C[C@@H]2O[C@H]2[C@@H](C)[C@H](C)O)[C@@H](O)[C@H]1O,inactive,inactive,inactive,inactive,0.0634%
CC/C=C\C/C=C\C/C=C\C/C=C\C/C=C\CCCC(=O)O,inactive,inactive,inactive,inactive,1.33%
CCN(CC)CCOc1ccc2nc(N(C)C)sc2c1,inactive,inactive,inactive,inactive,0.178%
CCC(C(=O)NC(N)=O)c1ccccc1 (stereo unspecified),inactive,inactive,inactive,inactive,8.54%
Cc1ncc(COP(=O)(O)O)c(CN)c1O,inactive,inactive,inactive,inactive,-0.583%
COc1ccc2c(=O)c(C)c(-c3ccccc3)oc2c1CN(C)C,inactive,inactive,inactive,inactive,-18.3%
CNC(=O)c1c(I)c(C(=O)NCC(=O)Nc2c(I)c(C(=O)O)c(I)c(C(=O)NCCO)c2I)c(I)c(N(C)C(C)=O)c1I,inactive,inactive,inactive,inactive,5.89%
Cn1c(=O)c2c(ncn2CCOC(=O)C(C)(C)Oc2ccc(Cl)cc2)n(C)c1=O,inactive,inactive,inactive,32.2 µM (active),-5.21%
C=CC(=O)O,inactive,inactive,inactive,inactive,-7.38%
Nc1ncnc2c1ncn2CCOCP(=O)(O)O,inactive,inactive,inactive,inactive,0.57%
CC(C)CCCC(C)NC(C)C (stereo unspecified),inactive,inactive,inactive,inactive,5.39%
OC1OC[C@@H](O)[C@H](O)[C@@H]1O (stereo partly specified),inactive,inactive,inactive,inactive,0.472%
CNC(=O)OCc1cccc(COC(=O)NC)n1,inactive,inactive,inactive,inactive,-18.3%
CCc1ncnc2cc(OC)c(OC)cc12,inactive,inactive,inactive,inactive,-3.22%

SMILES,Potency [1],Potency [2],Potency [3],Potency [4],"ratio activity, negative = inhibition [5]"
O=C1NCCN1c1ncc([N+](=O)[O-])s1,inactive,inactive,inactive,inactive,1.39% [at 17.1 µM]
CC(=O)Nc1c(I)c(C(=O)O)c(I)c(N(C)C(C)=O)c1I,inactive,inactive,inactive,inactive,11.6%
O=C1CCC(c2ccccc2)(C2CCN(Cc3ccccc3)CC2)C(=O)N1 (stereo unspecified),14.1 µM (active),inactive,inactive,inactive,1.84%
CN[C@@H]1[C@H](O[C@H]2[C@H](O[C@H]3[C@H](O)[C@@H](O)[C@H](N=C(N)N)[C@@H](O)[C@@H]3N=C(N)N)O[C@@H](C)[C@]2(O)C=O)O[C@@H](CO)[C@H](O)[C@H]1O,inactive,inactive,inactive,inactive,0%
CCOC(=O)[C@@H](N)CS,inactive,inactive,inactive,0.0573 µM (active),-2.51%
OCCCNc1ccccc1,inactive,inactive,inactive,inactive,0.736%
FC(F)(F)C(F)(F)C(F)(F)C(F)(F)C(F)(F)C(F)(F)F,inactive,inactive,inactive,inactive,0.234%
NC(N)=NCC1COc2ccccc2O1 (stereo unspecified),inactive,inactive,inactive,,2.65%
CC1CC(OC(=O)C(O)c2ccccc2)CC(C)(C)C1 (stereo unspecified),inactive,inactive,inactive,,-3.78%
O=C1c2ccccc2C(=O)C1c1ccc(F)cc1,inactive,inactive,inactive,,2.55%
C[N+]1(C)[C@@H]2CC(OC(=O)C(O)(c3cccs3)c3cccs3)C[C@H]1[C@@H]1O[C@@H]12 (stereo partly specified),inactive,inactive,inactive,inactive,-1.55%
CC(=O)N[C@@H]1C(O[C@H]2O[C@H](C(=O)O)C(O)[C@H](O)[C@H]2O)[C@H](O)[C@@H](CO)O[C@H]1O[C@@H]1C(C(=O)O)O[C@@H](O[C@H]2[C@H](O)[C@@H](CO)OC(O)[C@@H]2NC(C)=O)[C@H](O)[C@H]1O (stereo partly specified),inactive,inactive,inactive,,1.9%
CC(C)[C@H](N)C(=O)OCC(CO)OCn1cnc2c(=O)[nH]c(N)nc21 (stereo partly specified),inactive,inactive,inactive,inactive,0.697%
CCCCCCCCCCCC(=O)OCC(O)CO (stereo unspecified),inactive,inactive,inactive,inactive,1%
CC(/C=C/C=C(\C)C(=O)O[C@@H]1O[C@H](CO[C@@H]2O[C@H](CO)[C@@H](O)[C@H](O)[C@H]2O)[C@@H](O)[C@H](O)[C@H]1O)=C\C=C\C=C(C)\C=C\C=C(/C)C(=O)O[C@@H]1O[C@H](CO[C@@H]2O[C@H](CO)[C@@H](O)[C@H](O)[C@H]2O)[C@@H](O)[C@H](O)[C@H]1O,inactive,inactive,inactive,,3.54%
O=C(O)CCCC/C=C(\c1ccccc1)c1cccnc1,inactive,inactive,inactive,inactive,-4.66%
CC(=O)Nc1ccc(OC(C)=O)cc1,inactive,inactive,inactive,inactive,-15.5%
CSCCC(N)C(=O)O (stereo unspecified),inactive,inactive,inactive,inactive,5.55%
CC(CNC(=O)c1cccnc1)NC(=O)c1cccnc1 (stereo unspecified),inactive,inactive,inactive,inactive,0%
O=c1[nH]c(=O)n([C@H]2C[C@H](O)[C@@H](CO)O2)cc1/C=C/Br,inactive,inactive,inactive,,-1.39%
CCN(CC)C(=O)c1cccnc1,inactive,inactive,inactive,,2.08%

SMILES,Potency [1],Potency [2],Potency [3],Potency [4],"ratio activity, negative = inhibition [5]"
CSc1nc2cc(Oc3cccc(Cl)c3Cl)c(Cl)cc2[nH]1,31.6 µM (active),inactive,inactive,,-0.19%
O=C(O)/C=C/c1ccccc1,inactive,inactive,inactive,inactive,-0.672%
O=C(O)c1ccc(NC(=O)[C@H](Cc2ccc(O)cc2)NC(=O)c2ccccc2)cc1,inactive,inactive,inactive,inactive,6%
CCCCC[C@H](O)/C=C/[C@H]1[C@H](O)CC(=O)[C@@H]1C/C=C\CCCC(=O)O,inactive,inactive,inactive,,-1.59%
COc1ccc2nc(NC(=O)Nc3ccccc3)sc2c1,inactive,0.721 µM (active),inactive,,-14.6%
[O]=[Bi][O]C(=O)[O][Bi]=[O],inactive,inactive,inactive,inactive,-4.42%
CC(O)CN(C)C (stereo unspecified),inactive,inactive,inactive,inactive,6.7%
CN(Cc1ccccc1)Cc1ccccc1,inactive,inactive,inactive,,0.417%
O=C(O)COc1ccc(CCNS(=O)(=O)c2ccccc2)s1,inactive,inactive,inactive,,-0.95%
O=C1N=C2SCCN2C(=O)C1Cc1ccc(Cl)cc1 (stereo unspecified),inactive,inactive,inactive,inactive,0.0729%
CC(=O)Nc1ccc(OC(=O)c2ccccc2O)cc1,inactive,25.6 µM (active),inactive,inactive,1.52%
O=C(O)Cc1nn(Cc2ccc(Br)cc2F)c(=O)c2ccccc12,inactive,inactive,inactive,inactive,3.04%
C=CCOc1ccc(CC(=O)O)cc1Cl,inactive,inactive,inactive,inactive,-6.65%
CN1C(=O)C[C@@H](C(=O)N[C@@H](Cc2cnc[nH]2)C(=O)N2CCC[C@H]2C(N)=O)NC1=O,inactive,inactive,inactive,inactive,-0.824%
CCCOC(=O)c1ccccc1O,inactive,inactive,inactive,,5.82%
NC(=S)NS(=O)(=O)c1ccc(N)cc1,inactive,inactive,inactive,inactive,-12.7% (active)
O=C(NCCNCC(O)COc1ccc(O)cc1)N1CCOCC1 (stereo unspecified),inactive,inactive,inactive,,1.92%
CCCOc1cc(N)ccc1C(=O)OCCN(CC)CC,inactive,inactive,inactive,inactive,1.14% [at 17.1 µM]
COC(=O)CC[C@H](N)C(=O)O,inactive,inactive,inactive,inactive,-5.51%
